Assay outcomes deposited in PubChem by National Center for Advancing Translational Sciences (NCATS).
Shown are actives, neighbours in structure and some others; about 2.3% of the full set was active somewhere.
GLP1R inv ag = qHTS of GLP-1 Receptor Inverse Agonists (Inhibition Mode); Potency, µM (doses to about 38.3 µM), most hits filed as inhibitors; AID 624417, 2012; HEK293 GLP-1R CRE-luciferase, luminescence, 24 h; GLP-1R form is constitutively active; Glucagon-like peptide 1 receptor (Homo sapiens), P43220; hit rate 1.6% among 410,000; also: nearly all actives have a fitted effect of over 55% in size
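qHTS in 1536-well format: reporter HEK293 cells expressing constitutive GLP-1R activity in DMEM + 10% Nu serum, 24 hr with compounds at 37 deg C, luminescence read after 12 min with detection reagent.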
GRP78 ERSR act = qHTS for Inducers of the Endoplasmic Reticulum Stress Response (ERSR) in Human Glioma: qHTS. U87-MG GRP78 promoter luciferase reporter, 16 h. Potency, µM, most hits filed as activators. hit rate 0.02% among 420,000. AID 602332, 2012; also: series mostly up to about 76 µM; nearly all actives have a fitted effect of over 35% in size
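Stably transfected U87-MG human glioma cells carrying a GRP78-based luminescent sensor were seeded at 1000 cells/well, pin-dosed with compounds and incubated 16 h. Luciferase reagent was then added, and end-point luminescence was read after 10 min at room temperature.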
GLS inhibitor = qHTS for Inhibitors of Glutaminase (GLS); hit rate 0.21% among 410,000; Potency, µM (series often up to 45.5 µM), most hits filed as inhibitors; GLS enzymatic activity, qHTS titration
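hKGA; 45 mM KH2PO4 pH 8.2 + 0.02% Tween-20; cpd via pin tool; 1 mM Gln soln; GluOx/HRP/Amplex Red; RT 30 min; fluor. t0 & final.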
ALOX12 inh = Primary qHTS assay for inhibitors of human arachidonate 12S-lipoxygenase (ALOX12): Round 2 | Polyunsaturated fatty acid lipoxygenase ALOX12 (Homo sapiens), P18054 | purified 12hLO, xylenol orange hydroperoxide absorbance | Potency, µM (series often up to 108 µM), usual class: inhibitors | hit rate 1.1% among 580,000 | AID 1671190, 2021
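Hydroperoxide product was detected by ferrous iron/xylenol orange as the 573 to 405 nm absorbance ratio. Arachidonic acid at 40 uM (final) was turned over for 30 min at room temperature by 150 nM human 12hLO, pH 7.0 Hepes buffer, after 15 min compound preincubation.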
PTHR1 agonist = qHTS for PTHR1 Agonists: Primary Screen | HEK293 GP2 PTHR1 cells, GloSensor cAMP luminescence, 1 h | Potency, µM (titrated, usually from 115 µM), actives largely listed as activators | hit rate 0.075% among 410,000 | AID 743266, 2014; also: nearly all actives have a fitted effect of over 55% in size
Target sequence (Q03431 whole entry, looked up): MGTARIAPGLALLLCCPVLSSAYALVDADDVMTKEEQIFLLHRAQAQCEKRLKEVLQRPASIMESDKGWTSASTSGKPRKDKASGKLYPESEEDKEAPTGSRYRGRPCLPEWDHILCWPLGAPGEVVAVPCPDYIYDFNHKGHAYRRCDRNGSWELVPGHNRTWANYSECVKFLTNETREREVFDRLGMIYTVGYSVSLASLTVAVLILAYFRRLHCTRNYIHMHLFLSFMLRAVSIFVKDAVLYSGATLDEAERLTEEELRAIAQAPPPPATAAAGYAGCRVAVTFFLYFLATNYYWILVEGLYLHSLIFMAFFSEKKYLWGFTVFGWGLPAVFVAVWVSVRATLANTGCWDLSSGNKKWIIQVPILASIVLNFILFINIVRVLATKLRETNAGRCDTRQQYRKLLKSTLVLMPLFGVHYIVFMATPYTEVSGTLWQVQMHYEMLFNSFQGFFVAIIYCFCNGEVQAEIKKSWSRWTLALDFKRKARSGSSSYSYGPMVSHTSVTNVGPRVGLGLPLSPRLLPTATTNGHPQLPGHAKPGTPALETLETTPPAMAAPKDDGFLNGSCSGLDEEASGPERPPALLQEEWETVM
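HEK-293-derived GP2 cells expressing PTHR1 and a GloSensor cAMP reporter, 3,000/well, plated overnight, given luciferin plus IBMX (each 0.5 mM as added) for 1 h at 37 °C, then compound for 1 h at 37 °C. Luminescence was read after 15 min at room temperature.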
GLP-1R agonist = qHTS of GLP-1 Receptor Agonists; Glucagon-like peptide 1 receptor (Homo sapiens), P43220; HEK293 GLP-1R CRE-luciferase, luminescence, 4-6 h; cells express a hypersensitive GLP-1R form; Potency, µM (titrated, usually from 45.6 µM), actives largely listed as activators; hit rate 0.007% among 380,000
Of the large screens only hits and unclear results are named; the others gave an inactive call; ! = repeats disagree. Calls follow the shape of the dose curve; as a rule, active = well fitted curve in the direction sought with a large enough effect; inconclusive = small, poorly fitted or top-dose-only effect, or another doubt; inactive = no such curve, though single readings can be large; an effect the other way counts as inactive or inconclusive.

CCNCc1cc(OCC)c(OCC(=O)NCCc2ccccc2)cc1Cl	GLP1R inv ag inconclusive
Fc1ccc(-n2cc(-c3ccccc3)c3c(NCCc4ccccc4)ncnc32)cc1	GLP1R inv ag 7.9µM (no result: GLP-1R agonist)
Cc1cc2c(cc1C)CSC(c1cc(Cl)ccc1O)SC2	ALOX12 inh 13µM (no result: GLP1R inv ag, GRP78 ERSR act, GLS inhibitor, PTHR1 agonist, GLP-1R agonist)
CCOC(=O)c1c(CSc2ccccc2)n(C)c2cc(Br)c(OC)c(O)c12	GLP1R inv ag inconclusive
CC(=O)Nc1ccc(-c2csc(NC(=O)Cc3ccccc3F)n2)cc1	GLP1R inv ag inconclusive
CCC12C(=O)C(CC)(C(c3ccccc3)=C1c1ccccc1)[C@@H]1C(=O)N(c3ccccc3)C(=O)C12 (some centres not stated)	GLP1R inv ag 3.2µM
COc1ccc(-c2cc(C)no2)cc1S(=O)(=O)N1CCN(c2ccccc2F)CC1	GLP1R inv ag 10µM!
O=C(CN1C(=O)COc2ccc(Cl)cc21)Nc1cccc(F)c1	GLP1R inv ag inconclusive (no result: GLP-1R agonist)
Cc1ccccc1C(=O)NC1CCCCC1C (configuration not stated)	none (no result: GLP1R inv ag, GRP78 ERSR act, GLS inhibitor, PTHR1 agonist, GLP-1R agonist)
S=C1SCN(Cc2cccs2)CN1Cc1cccs1	GLP1R inv ag inconclusive
Cc1cc2c(cc1C)CSC(c1ccc3ccccc3c1O)SC2	none
Cc1ccc(NC(=O)CN(C)C(=O)C(Sc2ccccc2)c2ccccc2)cc1 (configuration not stated)	GLP1R inv ag 8.91µM
Cc1ccc(Cn2ncc3c(NCCN(C)C)ncnc32)cc1	none
O=C(O)C1Sc2[nH]c(=O)sc2C2c3cc(Br)ccc3OC(=O)C12 (configuration not stated)	GLS inhibitor 10µM, ALOX12 inh inconclusive
O=C(CSc1nnc2[nH]c(=O)c(Cc3ccccc3)nn12)Nc1cccc(Cl)c1	ALOX12 inh 25µM (no result: GLP1R inv ag, GRP78 ERSR act, GLS inhibitor, PTHR1 agonist, GLP-1R agonist)
CCCSc1oc(-c2ccco2)nc1S(=O)(=O)c1ccc(Cl)cc1	GLP1R inv ag inconclusive, ALOX12 inh 40µM (no result: GLP-1R agonist)
C/C(=N\NC(=S)NC1CCCCC1)c1cccs1	GLP1R inv ag inconclusive, ALOX12 inh inconclusive
Cn1cc(CN2CCCCC2CO)c(-c2ccc(Oc3ccccc3)cc2)n1 (configuration not stated)	GLP1R inv ag 10µM
Cc1nc(N2CCN(c3ccccn3)CC2)c2c(C)c(C(=O)Nc3c(F)cc(F)cc3Br)sc2n1	GLP1R inv ag 4.5µM
Cc1ccc(NS(=O)(=O)c2ccc(NC(=O)C(C)Sc3ccc(Cl)cc3)cc2)c(C)c1 (configuration not stated)	GLP1R inv ag 10µM, ALOX12 inh inconclusive
CC[C@]12c3[nH]c4ccc(Cl)cc4c3CCN1C(=O)[C@@H](CC(=O)NCCN1CCOCC1)C[C@@H]2C(=O)N1CCN(C(=O)c2ccco2)CC1	none
O=C(CCCCCN1C(=O)c2cccc3cccc(c23)C1=O)NCCCO	none
CC(=O)OC(COC1CC2CCC1(C)C2(C)C)C[N+]1(C)CCCCC1 (configuration not stated)	ALOX12 inh 13µM (no result: GLP1R inv ag, GRP78 ERSR act, GLS inhibitor, PTHR1 agonist, GLP-1R agonist)
CCOC(=O)CNC(=O)c1ccc(C(=O)NCC(=O)OCC)cc1	none (no result: GLP1R inv ag, GRP78 ERSR act, GLS inhibitor, PTHR1 agonist, GLP-1R agonist)
CCCC1OC(c2cc3c(cc2Cl)OCO3)OCC1CC (configuration not stated)	GLP1R inv ag 11µM
CCOC(=O)c1c(C)[nH]c(C(=O)OCC(=O)Nc2sccc2C(N)=O)c1C	GLP1R inv ag 11.2µM, ALOX12 inh inconclusive
CC(=O)C1=C(C)N(Cc2ccc(Cl)cc2)C(=S)NC1c1ccc(Cl)cc1 (configuration not stated)	ALOX12 inh 44.7µM (no result: GLP1R inv ag, GRP78 ERSR act, GLS inhibitor, PTHR1 agonist, GLP-1R agonist)
COc1ccc(/C=C2/SC(=S)N(CCCC(=O)Nc3ccc(O)cc3)C2=O)cc1	GLP1R inv ag 5.6µM
NS(=O)(=O)c1ccc(NC(=O)CN2C(=O)COc3ccc(Cl)cc32)cc1	ALOX12 inh 44.7µM (no result: GLP-1R agonist)
COc1ccc(C2=CC3=C(Br)C(=O)C(C)(O)C(=O)C3=CO2)cc1 (configuration not stated)	none (no result: ALOX12 inh)
CCOc1ccc(C2c3[nH]c4ccccc4c3CCN2C(=O)CCC2CCCC2)cc1 (configuration not stated)	GLP1R inv ag 1.3µM (no result: GLP-1R agonist)
CC(=O)N1CCN(c2ccc(NC(=O)c3ccc([N+](=O)[O-])cc3Cl)cc2)CC1	ALOX12 inh inconclusive
O=C(NNc1ccc([N+](=O)[O-])cc1)c1ccccc1F	GLP1R inv ag inconclusive, GLS inhibitor inconclusive
Cc1cc(OC(=O)c2c(C)cc(OC(=O)c3c(C)cc(O)cc3O)cc2O)cc(O)c1C(=O)O	ALOX12 inh 35µM
O=C(O)C1Nc2c(C(=O)N3CCOCC3)cccc2C2C=CCC12 (configuration not stated)	GLS inhibitor 2.5µM (no result: ALOX12 inh)
